The text below walks through data of ChEMBL document CHEMBL1157539, “Thousands of chemical starting points for antimalarial lead identification” (Nature, 2010).

SMILES strings stand for the structures.

One test deals with Plasmodium falciparum. Put plainly: GSK_TCMDC: Inhibition of Plasmodium falciparum Dd2 in whole red blood cells, using parasite LDH activity as an index of growth. Test compounds present at 2uM. Type of test: functional.
For the compound `COc1ccccc1C1CCN(CCCCNC(=O)c2ccc(NC(=O)c3ccc(Cl)cc3)cc2)CC1`, the Inhibition stood at 12%.

Compound `COc1cccc2cc(C(=O)N[C@@H](CC(C)C)C(=O)N[C@H](/C=N/NC(=O)OC(C)(C)C)CC(=O)OC(C)(C)C)oc12` gave an Inhibition of 57%.

Compound `CC1(C)N=C(N)N=C(N)C1c1ccc(Cl)cc1.Cl` (configuration not stated) displayed an Inhibition of 0%.

Take `O=C(Nc1cncc(NC(=O)c2ccc(Cl)c(Cl)c2)c1)c1ccc(Cl)c(Cl)c1`: the Inhibition was found to be 70%.

As for `Cc1cc(=NN=Cc2ccc(Cl)cc2)c2cccc(C)c2[nH]1`, the Inhibition turned out to be 47%.

In turn, `COc1ccc2nccc(N(C)CC3(O)CCN(CCc4ccc5c(c4)NC(=O)CS5)CC3)c2n1.Cl` yielded an Inhibition of 67%.

For the compound `OC(CNc1ccnc(Nc2ccccc2)n1)c1cccc(C(F)(F)F)c1` (configuration not stated), the Inhibition was found to be 61%.

In turn, `O=C(Cc1cccnc1)N(Cc1ccc(-c2ccc(CNCc3cccnc3)cn2)cc1)C1CCN(Cc2ccccc2)CC1.O=C(O)C(F)(F)F` registered an Inhibition of 6%.

The compound `Cc1ccc(/C=C/C(=O)N2CCC(CCN3CCC(c4c[nH]c5ccccc45)CC3)CC2)cc1C` gave an Inhibition of 5%.

As to `CCCSc1nc2c(c(=O)n1CCc1ccccc1)C1(CCCC1)Cc1ccccc1-2`, the Inhibition is reported as 53%.

As for `Cc1cccc2nc(-c3ccc(-c4ccc(CN5CCN(CCN6CCOCC6)CC5)cc4)s3)[nH]c12.O=C(O)C(F)(F)F`, the Inhibition came to 99%.

Compound `CC1CC(NCCCNc2cc(=O)c3ccccc3[nH]2)c2c(Cl)c(Cl)cc(Cl)c21` (configuration not stated) registered an Inhibition of 52%.

Take `CCCCN(CCCC)CCC(O)C(=Cc1ccc(Cl)cc1Cl)c1ccc(C(F)(F)F)cc1N` (configuration not stated): the Inhibition is given as 99%.

On to `O=C(Nc1ccc(C(=O)N2CCN(CCN3CCN(c4cccc(C(F)(F)F)c4)CC3)CC2)cc1)c1cc(Cl)cc(Cl)c1`, for which the Inhibition is reported as 19%.

For the compound `Cn1cccc1C(=O)Nc1cccc(-c2nn3ccccc3c2-c2ccnc(Nc3ccc4c(c3)OCCO4)n2)c1`, the Inhibition is 27%.

In the case of `COc1ccc(C(=O)CCC(=O)N(Cc2ccc(-c3ccc(CNCCc4ccc(S(C)(=O)=O)cc4)cn3)cc2)C2CCN(Cc3ccccc3)CC2)cc1F.O=C(O)C(F)(F)F`, the Inhibition amounted to 72%.

In the case of `COc1cccc(COCC(O)CN(CCc2ccccn2)C(=O)c2ccccc2F)c1` (configuration not stated), the Inhibition was 30%.

Regarding `Cc1cc(Oc2ccc(-n3ccnc3)cc2)nc(N2CCN(CCCN3CCCC3)CC2)n1.O=C(O)C(F)(F)F`, the Inhibition is reported as 7%.

`O=C(Nc1cccc(-c2ccc(CN3CCC(O)CC3)cc2)c1)c1cccc(Cl)c1.O=C(O)C(F)(F)F`: the Inhibition was determined as 2%.

In turn, `CCC(CO)NCC(O)Cn1c2ccc(Cl)cc2c2cc(Cl)ccc21` (configuration not stated) came in with an Inhibition of 88%.

As to `CCN(CC)c1ccc2nc(N)nc(N)c2c1Cl.Cl`, the Inhibition stood at 1%.

`CCCC(C)NC(=O)/C=C/c1ccccc1-c1cccc(OC)c1` (configuration not stated) had an Inhibition of 59%.

For the compound `O=C(NC1CCCCCC1)C1CCCN(C(=O)c2ccc(O)c(-c3ccc(Cl)c(Cl)c3)c2)C1` (configuration not stated), the Inhibition is given as 21%.

In the case of `CCOCCCNc1nc2cc(OC)c(OC)cc2c2nc(-c3ccccc3)nn12`, the Inhibition is reported as 98%.

In the case of `CC(=O)Nc1ncc(C(=O)Nc2cccc(-c3cccc(-c4nc5cc(F)ccc5[nH]4)c3)c2)s1`, the Inhibition was determined as 93%.

Consider `CC(C)CC(=O)NC1CCN(Cc2c(-c3cccs3)nc3ccccc3c2C(=O)N[C@@H](C)C2CCCCC2)CC1`, for which the Inhibition was found to be 97%.

`O=C(c1ccc(Cl)cc1)N1CCCC(C(=O)N(Cc2nnc(-c3ccccc3Cl)o2)C2CC2)C1` (configuration not stated): the Inhibition stood at 96%.

The test system of a further test is HepG2. Nature of the test: GSK_TCMDC: Percent inhibition of human HepG2 cell line. Test compounds present at 10uM. Type of test: functional.
For `O=C(Nc1cccc(-c2cccc(-c3nc4ccccc4[nH]3)c2)c1)Nc1ccc(F)c(F)c1F`, the Inhibition was 78%.

The compound `COc1ccc2ncc(F)c([C@@H](O)CN3CCC(NCc4cc(C#N)c5c(c4)CCO5)CC3)c2n1` registered an Inhibition of 15%.

`COc1cc(F)c2ncc(Cl)c([C@H](O)CN3CCC(NCc4cc5c(cn4)OCCO5)CC3)c2c1.Cl` registered an Inhibition of 10%.

In the case of `CN(C)/C(=N/C(=N)NCc1ccc(Cl)c(Cl)c1)NCCCCCCN/C(=N\C(=N)NCc1ccc(Cl)c(Cl)c1)N(C)C`, the Inhibition is listed as 20%.

In turn, `O=C(/C=C/c1ccc2ccccc2c1)NCCCCCN1CCC(c2c[nH]c3ccccc23)CC1` gave an Inhibition of 18%.

In turn, `Cc1noc(C)c1-c1cccc(CNCc2cccc(-c3csc(-c4nc5ccccc5[nH]4)c3)c2)c1.O=C(O)C(F)(F)F` displayed an Inhibition of 32%.

`O=C(N[C@@H](CC1CCCCC1)C(=O)NCCN1CCCCC1)c1ccc(O)c(-c2ccc(Cl)c(Cl)c2)c1` returned an Inhibition of 14%.

For `COc1cc2c(cc1S(=O)(=O)c1ccc(NC(=O)c3cc4ccccc4s3)cc1)CCN(C)CC2`, the Inhibition amounted to 21%.

As for `CCCCN1CCCC[C@H]1[C@@H](O)c1ccnc2ccc(OCC)cc12`, the Inhibition was found to be 6%.

Compound `Nc1nc2c(cnn2CCCCCCCP(=O)(O)O)c(=O)[nH]1` registered an Inhibition of 0%.

Turning to `Clc1ccc(Cc2nc3ccccc3[nH]2)cc1Cl`, the Inhibition was 5%.

`Cc1cc2c(cc1C(F)(F)F)N(C(=O)Nc1cc(C(=O)NCCN(C)C)cc(C(F)(F)F)c1)CC2`: the Inhibition came to 19%.

Regarding `COC(=O)[C@@H](NC(=O)[C@@H](Nc1ccc(C#N)c2ccccc12)C(C)(C)C)c1ccc(O)cc1`, the Inhibition was 0%.

Regarding `COc1ccccc1C1CCN(CCCCNC(=O)c2ccc(NC(=O)c3ccc(Cl)cc3)cc2)CC1`, the Inhibition is 21%.

Consider `COc1cccc2cc(C(=O)N[C@@H](CC(C)C)C(=O)N[C@H](/C=N/NC(=O)OC(C)(C)C)CC(=O)OC(C)(C)C)oc12`, for which the Inhibition turned out to be 4%.

With `CC1(C)N=C(N)N=C(N)C1c1ccc(Cl)cc1.Cl` (configuration not stated), the Inhibition stood at 16%.

On to `O=C(Nc1cncc(NC(=O)c2ccc(Cl)c(Cl)c2)c1)c1ccc(Cl)c(Cl)c1`, for which the Inhibition is given as 12%.

On to `Cc1cc(=NN=Cc2ccc(Cl)cc2)c2cccc(C)c2[nH]1`, for which the Inhibition was 0%.

`COc1ccc2nccc(N(C)CC3(O)CCN(CCc4ccc5c(c4)NC(=O)CS5)CC3)c2n1.Cl` registered an Inhibition of 10%.

Take `OC(CNc1ccnc(Nc2ccccc2)n1)c1cccc(C(F)(F)F)c1` (configuration not stated): the Inhibition is reported as 16%.

As for `O=C(Cc1cccnc1)N(Cc1ccc(-c2ccc(CNCc3cccnc3)cn2)cc1)C1CCN(Cc2ccccc2)CC1.O=C(O)C(F)(F)F`, the Inhibition was 8%.

On to `Cc1ccc(/C=C/C(=O)N2CCC(CCN3CCC(c4c[nH]c5ccccc45)CC3)CC2)cc1C`, for which the Inhibition is 50%.

For `CCCSc1nc2c(c(=O)n1CCc1ccccc1)C1(CCCC1)Cc1ccccc1-2`, the Inhibition worked out at 46%.

For the compound `Cc1cccc2nc(-c3ccc(-c4ccc(CN5CCN(CCN6CCOCC6)CC5)cc4)s3)[nH]c12.O=C(O)C(F)(F)F`, the Inhibition is 41%.

With `CC1CC(NCCCNc2cc(=O)c3ccccc3[nH]2)c2c(Cl)c(Cl)cc(Cl)c21` (configuration not stated), the Inhibition worked out at 6%.

The compound `CCCCN(CCCC)CCC(O)C(=Cc1ccc(Cl)cc1Cl)c1ccc(C(F)(F)F)cc1N` (configuration not stated) returned an Inhibition of 0%.

`O=C(Nc1ccc(C(=O)N2CCN(CCN3CCN(c4cccc(C(F)(F)F)c4)CC3)CC2)cc1)c1cc(Cl)cc(Cl)c1` displayed an Inhibition of 23%.

Take `Cn1cccc1C(=O)Nc1cccc(-c2nn3ccccc3c2-c2ccnc(Nc3ccc4c(c3)OCCO4)n2)c1`: the Inhibition is reported as 12%.

In turn, `COc1ccc(C(=O)CCC(=O)N(Cc2ccc(-c3ccc(CNCCc4ccc(S(C)(=O)=O)cc4)cn3)cc2)C2CCN(Cc3ccccc3)CC2)cc1F.O=C(O)C(F)(F)F` had an Inhibition of 20%.

Consider `COc1cccc(COCC(O)CN(CCc2ccccn2)C(=O)c2ccccc2F)c1` (configuration not stated), for which the Inhibition is recorded as 61%.

Take `Cc1cc(Oc2ccc(-n3ccnc3)cc2)nc(N2CCN(CCCN3CCCC3)CC2)n1.O=C(O)C(F)(F)F`: the Inhibition is on record as 5%.

Compound `O=C(Nc1cccc(-c2ccc(CN3CCC(O)CC3)cc2)c1)c1cccc(Cl)c1.O=C(O)C(F)(F)F` registered an Inhibition of 11%.

As for `CCC(CO)NCC(O)Cn1c2ccc(Cl)cc2c2cc(Cl)ccc21` (configuration not stated), the Inhibition worked out at 11%.

In turn, `CCN(CC)c1ccc2nc(N)nc(N)c2c1Cl.Cl` yielded an Inhibition of 62%.

For the compound `CCCC(C)NC(=O)/C=C/c1ccccc1-c1cccc(OC)c1` (configuration not stated), the Inhibition is 0%.

As to `O=C(NC1CCCCCC1)C1CCCN(C(=O)c2ccc(O)c(-c3ccc(Cl)c(Cl)c3)c2)C1` (configuration not stated), the Inhibition is 5%.

As for `CCOCCCNc1nc2cc(OC)c(OC)cc2c2nc(-c3ccccc3)nn12`, the Inhibition is listed as 10%.

`CC(=O)Nc1ncc(C(=O)Nc2cccc(-c3cccc(-c4nc5cc(F)ccc5[nH]4)c3)c2)s1` showed an Inhibition of 27%.

The compound `CC(C)CC(=O)NC1CCN(Cc2c(-c3cccs3)nc3ccccc3c2C(=O)N[C@@H](C)C2CCCCC2)CC1` returned an Inhibition of 0%.

`O=C(c1ccc(Cl)cc1)N1CCCC(C(=O)N(Cc2nnc(-c3ccccc3Cl)o2)C2CC2)C1` (configuration not stated): the Inhibition came out at 10%.
